The source of these data is PubChem BioAssay.

One assay addresses Albumin (Bos taurus) (UniProt P02769). Nature of the assay: compounds binding labelled BSA control protein – biochemical, small-molecule microarray, Alexa647 label, 635/667 nm fluorescence, artefact control for SMM control protein annotation, profiling panel (AID 1118).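 Note: score merges 667 nm emission intensity and signal-to-noise per printed compound spot.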 The conditions noted are these: BSA-A647 binding, fluorescence 635 nm, higher = more signal.
Assay [1] is described as follows: probe aXIP binding to arrayed compounds – biochemical, NeuroSMM set, 635/667 nm fluorescence, primary screen (AID 1119).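 Note: probe is the protein aXip251-270 applied at 1 µg/mL to compound-printed slides; binding of probe to printed compounds measured as 667 nm fluorescence plus signal to noise.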 The conditions noted are these: small-molecule microarray, higher = more signal, called active from +8 up or from −8 down.
Assay [2] is described as follows: probe aNOTCH3 binding on compound microarray – biochemical, small-molecule microarray, 635/667 nm fluorescence, primary screen (AID 1120).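 Note: probe is a biotin-tagged antibody raised against NOTCH3 rather than NOTCH3 protein; score merges spot fluorescence near 667 nm with spot signal to noise.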 Conditions: higher = more signal.
A short description of assay [3]: probe aNOTCH2 binding on compound microarray – biochemical, small-molecule microarray, 635/667 nm fluorescence, primary screen (AID 1121).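 Note: score merges feature fluorescence read at 667 nm with its signal to noise.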 Conditions: higher = more signal.
In assay [4] the target is Carbonic anhydrase 2 (Homo sapiens) (UniProt P00918). Kind of assay: compounds binding carbonic anhydrase 2 – biochemical, small-molecule microarray, Alexa647-labelled CAII, profiling panel (AID 1122). The conditions noted are these: CAII-A647 binding fluorescence, higher = more signal.
Assay [5] is described as follows: COS7 lysate on small-molecule microarray, probe aHis, 635 nm (AID 1123).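 Note: z-score combines 667nm fluorescence intensity with signal-to-noise per printed compound spot.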 The conditions noted are these: COS7 cell lysate, fluorescence, higher = more signal.
Assay [6] in a line: probe aLAP1 signal on lysate-treated microarray – cell lysate, small-molecule microarray, COS7 lysate, primary screen (AID 1124).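 Note: lysate comes from COS7 cells expressing LAP1 and is applied at 0.3 µg/mL; score merges spot fluorescence near 667 nm with signal-to-noise over triplicate slides.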 The conditions noted are these: probe aLAP1, fluorescence, higher = more signal.
A further assay relates to Sam68 (KHDRBS1). Nature of the assay: compounds binding KHDRBS1 protein – biochemical, small-molecule microarray, 635 nm fluorescence, primary screen (AID 1125).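 Note: score merges 667 nm channel intensity with signal to noise over triplicate slides.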 Conditions: higher = more signal.
In assay [7] the test system is Chordin-like protein 2 (CHRDL2). Kind of assay: compounds binding chordin-like 2 – biochemical, small-molecule microarray, 635 nm fluorescence, primary screen (AID 1126).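 Note: printed compound slides probed with Chrdl2 protein at 4 µg/mL for 1 h at 4 C; score merges 667 nm emission intensity with signal to noise over three replicate slides.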 Conditions: fluorescence 635 nm, higher = more signal.
Assay [8] addresses Concanavalin-A (Canavalia ensiformis) (UniProt P02866). Nature of the assay: compounds binding concanavalin A lectin – biochemical, small-molecule microarray, Alexa647 label, 635 nm, artefact control for SMM control protein annotation, primary screen (AID 1127).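 Note: z combines 667 nm emission intensity with signal-to-noise across three replicate slides.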 The conditions noted are these: ConA-A647 binding fluorescence, higher = more signal.

Calls of active or inactive are those of the source.

Chain of Concanavalin-A (Canavalia ensiformis) (P02866 whole entry, looked up): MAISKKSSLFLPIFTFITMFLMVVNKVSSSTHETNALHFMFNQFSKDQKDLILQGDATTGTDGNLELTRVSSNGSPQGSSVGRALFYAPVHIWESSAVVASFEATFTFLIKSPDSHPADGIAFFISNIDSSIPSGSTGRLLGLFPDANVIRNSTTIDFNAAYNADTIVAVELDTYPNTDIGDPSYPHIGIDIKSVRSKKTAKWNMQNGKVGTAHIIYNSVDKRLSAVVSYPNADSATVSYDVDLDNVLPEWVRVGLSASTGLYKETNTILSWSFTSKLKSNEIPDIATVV
Chain of Albumin (Bos taurus) (P02769 whole entry, looked up): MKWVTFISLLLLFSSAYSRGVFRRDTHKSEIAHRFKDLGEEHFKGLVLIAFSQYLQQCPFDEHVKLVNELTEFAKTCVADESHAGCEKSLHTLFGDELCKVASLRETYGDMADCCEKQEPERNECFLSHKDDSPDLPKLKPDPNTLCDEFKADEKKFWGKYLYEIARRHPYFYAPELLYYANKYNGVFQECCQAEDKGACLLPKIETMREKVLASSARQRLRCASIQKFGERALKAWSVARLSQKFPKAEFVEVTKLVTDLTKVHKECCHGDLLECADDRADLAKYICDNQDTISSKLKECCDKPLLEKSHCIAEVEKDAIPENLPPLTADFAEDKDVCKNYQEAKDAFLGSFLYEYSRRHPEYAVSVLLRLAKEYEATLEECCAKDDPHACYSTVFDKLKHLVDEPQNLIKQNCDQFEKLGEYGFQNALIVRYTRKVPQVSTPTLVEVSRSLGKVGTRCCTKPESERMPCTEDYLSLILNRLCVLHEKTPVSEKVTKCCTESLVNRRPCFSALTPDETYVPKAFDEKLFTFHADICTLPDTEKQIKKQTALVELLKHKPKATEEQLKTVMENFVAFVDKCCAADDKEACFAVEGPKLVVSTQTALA

`COc1cc(CO)cc(I)c1O[C@H]1C=C(C(=O)NCCO)C[C@@H](N(CC2CCCCC2)C(=O)c2ccc(C(F)(F)F)cc2)[C@@H]1O`: the composite z-score was 0.388 with Albumin (Bos taurus); -0.0921 in [2]; -0.147 in assay [3]; 0.055 in assay [4]; 0.461 in [5]; 0.621 in [6]. Also, the composite z-score was determined as 1.27 in the assay with Sam68 (KHDRBS1), 0.398 in assay [7] and 0.352 in assay [8]. In addition, the composite Z-score in assay [1] is 0.527 (inactive).
Take `COc1cc2c(cc1OC)CN(C(=O)[C@H]1[C@@H]3C(=O)O[C@@H](c4ccccc4)[C@@H](c4ccccc4)N3[C@@H](c3ccc(OCCO)cc3)[C@]13C(=O)Nc1ccc(C#CCCO)cc13)CC2`: the composite z-score with Albumin (Bos taurus) came out at 0.592; in assay [2] it was 0.0418; in [3], 0.0292; in [4], 0.434; in [5], 2.2; in [6] it was 1.25. In addition, the composite z-score was 1.29 in the assay on Sam68 (KHDRBS1), 0.0602 in assay [7] and 1.11 in [8]. Besides, in [1], the composite Z-score is 0.524 (inactive).
With `CN(C)CCCNC(=O)[C@@H]1c2ccccc2C(=O)N(CC23CC4CC(CC(C4)C2)C3)[C@H]1c1ccc(CO)cc1`, the composite z-score with Albumin (Bos taurus) is 0.821; in assay [2] it was -0.001; in [3], -0.0984; in assay [4], 0.344; in [5], 2.62; in assay [6] it was 2.1. In addition, the figures for the composite z-score (in the assay on Sam68 (KHDRBS1); in [7]; in assay [8]) were 1.3, 0.452 and 1.18, respectively. The composite Z-score in assay [1] is 2.01 (inactive).
For the compound `O=C1O[C@@H](c2ccccc2)[C@@H](c2ccccc2)N2[C@@H](c3ccccc3OCCO)[C@]3(C(=O)Nc4ccc(C#CC5=CCCCC5)cc43)[C@@H](C(=O)NC[C@H](O)c3ccccc3)[C@H]12`, the composite z-score in the assay with Albumin (Bos taurus) is 0.402; in [2], 0.0522; in assay [3] it was -0.124; in assay [4] it was 0.211; in assay [5], 0.363; in assay [6] it was 0.182. For the same compound, the composite z-score in the assay with Sam68 (KHDRBS1) was determined as 1.28; in assay [7], 0.478; in assay [8], 1.04. In assay [1], the composite Z-score was -0.584 (inactive).
On to `CN(C)CCCNC(=O)[C@@]1(C)c2ccccc2C(=O)N(Cc2cc(C(F)(F)F)cc(C(F)(F)F)c2)[C@H]1c1ccc(CO)cc1`, for which the composite z-score with Albumin (Bos taurus) is 0.193; in assay [2] it was -0.0984; in [3] it was -0.0341; in assay [4] it was 0.485; in assay [5] it was 0.155; in assay [6], 0.0017. For the same compound, the composite z-score in the assay with Sam68 (KHDRBS1) is -0.546; in assay [7], -1.03; in assay [8], -1.04. Besides, the composite Z-score in [1] is 0.222 (inactive).
Consider `O=C1c2ccccc2[C@@]2(Cc3ccccc3N(C3CC3)C2=O)[C@H](c2ccc(CO)cc2)N1C1CCCCC1`, for which the composite z-score was 0.804 with Albumin (Bos taurus); -0.125 in assay [2]; -0.0804 in assay [3]; 0.269 in assay [4]; 0.154 in [5]; 0.586 in [6]. Also, the composite z-score in the assay with Sam68 (KHDRBS1) is -0.728; in assay [7], -0.431; in [8] it was -1.02. In addition, the composite Z-score in [1] is -0.481 (inactive).
With `Cc1ccc(S[C@]2(C(=O)NCC(F)(F)F)CC(=O)N(Cc3ccccc3)[C@@H]2c2ccc(CO)cc2)cc1`, the composite z-score in the assay with Albumin (Bos taurus) is -0.597; in assay [2], -0.115; in [3], -0.119; in assay [4], 0.699; in assay [5], 0.973; in assay [6], -0.0477. Further, the composite z-score with Sam68 (KHDRBS1) was 0.619; in [7], -1.23; in assay [8], -0.643. Further, the composite Z-score in assay [1] was 0.363 (inactive).
For `C=C(C(=O)CC[C@H](OC(=O)c1cccnc1)c1cccc(OCCO)c1)C(C)C`, the composite z-score was -0.849 with Albumin (Bos taurus); -0.0971 in assay [2]; -0.161 in [3]; 0.0143 in assay [4]; 0.0609 in assay [5]; -0.0536 in assay [6]. Further, the results for the composite z-score (in the assay on Sam68 (KHDRBS1); in [7]; in [8]) were 0.481, -0.507 and -0.0842, respectively. For the same compound, the composite Z-score in assay [1] was 0.587 (inactive).
Take `CCCN1C(=O)[C@]2(Cc3ccccc3)N=C(c3ccc(OCCCO)cc3)O[C@@H]2c2ccccc21`: the composite z-score with Albumin (Bos taurus) is 0.727; in assay [2], -0.0345; in assay [3], -0.142; in [4], 0.537; in assay [5], 1.86; in [6] it was 0.335. Further, the composite z-score in the assay on Sam68 (KHDRBS1) amounted to 1.28; in assay [7] it was 0.777; in assay [8], 1.14. Also, the composite Z-score in assay [1] was -0.659 (inactive).
With `CC=CC(O)C1C=CC2C(=O)N(C)C(=O)C2N1Nc1ccc([N+](=O)[O-])cc1[N+](=O)[O-]` (stereo not given), the composite z-score was 0.9 in the assay with Albumin (Bos taurus); -0.0932 in assay [2]; -0.0351 in assay [3]; 0.834 in assay [4]; 1.08 in assay [5]; 0.146 in assay [6]. Further, the values for the composite z-score (in the assay with Sam68 (KHDRBS1); in assay [7]; in [8]) were -0.52, 0.001 and 0.458, respectively. Besides, the composite Z-score in assay [1] is 0.236 (inactive).
On to `C=CC[C@H](OC(=O)Nc1ccc(OC)cc1)c1ccc(O)c2ccccc12`, for which the composite z-score was -0.343 with Albumin (Bos taurus); 0.0539 in [2]; -0.124 in assay [3]; 0.289 in assay [4]; 0.865 in assay [5]; -0.0938 in [6]. In addition, the composite z-score stood at 1.3 in the assay on Sam68 (KHDRBS1), 1.18 in assay [7] and 1.09 in assay [8]. The composite Z-score in [1] is -0.192 (inactive).
On to `O=C1OCC=C[C@H]2OC34C=CCN(c5ccc(Cl)cc5)C(=O)[C@H]3N(CCCCCO)C(=O)[C@@H]4[C@@H]12` (stereo not given in full), for which the composite z-score in the assay with Albumin (Bos taurus) is 0.387; in assay [2], -0.42; in [3], -0.168; in assay [4], 0.807; in assay [5] it was -0.347; in [6], 0.406. Further, the composite z-score in the assay on Sam68 (KHDRBS1) is -1.56; in assay [7], -0.971; in assay [8], -0.893. In addition, the composite Z-score in [1] is 0.0583 (inactive).
Turning to `CN1C(=O)C2C=CC(C(O)C3CCCCC3)N(N3CCCCC3)C2C1=O` (stereo not given), the composite z-score in the assay with Albumin (Bos taurus) was found to be 0.92; in assay [2], 0.196; in assay [3], 0.0019; in assay [4], 0.663; in [5], 2.48; in assay [6], 0.794. The composite z-score in the assay with Sam68 (KHDRBS1) amounted to 1.3; in assay [7], 0.0449; in assay [8], 0.927. In addition, the composite Z-score in assay [1] was 1.56 (inactive).
